Cav3 T inh – human Cav3.2 channel inhibition, primary screen | O95180 | Cav3.2-expressing cells, Fluo-4 calcium fluorescence FDSS; hits give low values | B-score at 10 µM | 100,000 tested, 4% active | AID 449739;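 active means single-dose well whose peak fluorescence ratio is a statistical outlier from its plate by either plate-standardised score or position-corrected B-score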
CYP2C9 inh – inhibitors of human CYP2C9; P11712; CYP2C9 Supersomes, luciferin-H conversion, luminescence; inhibition, % at 5 µM; 96,000 tested, 20% active;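 active means blocking of liver enzyme CYP2C9 beyond about 50% at 5 µM, limit read from the data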
CYP2C19 inh – inhibitors of human CYP2C19 | P33261 | CYP2C19 Supersomes, luciferin-H EGE luminescence, 30 min | 96,000 tested, 21% active | inhibition, % at 5 µM;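 active means CYP2C19 inhibition above a set limit at 5 µM in the primary screen, cut at about 50% in these data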
CYP2C19 activ – increases human CYP2C19 enzyme activity; recombinant CYP2C19, luciferin-H EGE luminescence; hits give high values; 0 = fully inhibited enzyme, 1 = untreated enzyme; activation factor at 5 µM; 96,000 tested, under 10 active;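 active means activation factor of at least 2 at 5 µM in the primary screen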
CYP2C9 activ – increases human cytochrome P450 2C9 activity; 96,000 tested, 1.4% active; P11712; recombinant CYP2C9, luciferin-H conversion, luminescence; hits give high values; factor 1 = untreated enzyme, 0 = blocked; activation factor at 5 µM;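 active means activation factor of 2 or more for CYP2C9 at a 5 µM dose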
A number is an active result; 0 = inactive; - = not tested or not shown. Rows were chosen to be rich in hits. Some 27% of all compounds tested hit in one or more screens of this group.

SMILES | Cav3 T inh | CYP2C9 inh | CYP2C19 inh | CYP2C19 activ | CYP2C9 activ
Cc1ccc2oc(=O)c3cnn(CC(=O)N(CCCN4CCOCC4)Cc4ccco4)c3c2c1 | 0 | - | - | - | -
CCN(CC)CCN1C(=O)c2ccccc2NC1c1ccc(C)cc1 (stereo not given) | 0 | 0 | 0 | 0 | 0
Cc1ccc(-c2[nH]c3ccccc3c2SCCNC(=O)c2cc3ccccc3oc2=O)cc1 | 0 | - | - | - | -
C#CC1(O)CC(C)N(C)C(C)C1 (stereo not given) | 0 | 0 | 0 | 0 | 0
CC(C)Oc1ccc(CNC(=S)N/N=C/c2ccc([N+](=O)[O-])cc2)cc1 | 0 | 0 | 0 | 0 | 0
CC1(C)Cc2cccc(OCC(=O)Nc3cccnc3Cl)c2O1 | 0 | 0 | 98 | 0 | 2.2
Cc1nn(Cc2ccc(Cl)cc2)c(C)c1NC(=O)CSc1nc2c(c(C(F)(F)F)n1)CCc1ccccc1-2 | -3.9 | 72 | 0 | 0 | 0
Cc1ccc(CNC(=O)c2ccccc2NS(C)(=O)=O)cc1 | 0 | 54.3 | 55.3 | 0 | 0
Cc1[nH]c2c(C)cccc2c1CCNC(=O)c1ccc2c(c1[N+](=O)[O-])C(=O)c1ccccc1C2=O | 0 | 77 | 61 | 0 | 0
COc1ccccc1CNC(=O)CCS(=O)(=O)c1cccs1 | 0 | 0 | 83 | 0 | 0
CCOc1ccc(C2C=C(c3ccc(C)cc3)Nc3ncnn32)cc1 (stereo not given) | 0 | 0 | 0 | 0 | 0
CN1C(=O)c2cccc(NC(=O)C3CCCCC3)c2C1=O | 0 | 0 | 73.5 | 0 | 0
O=C(CN1CCOCC1)Nc1nc(-c2ccc3c(c2)CCN3S(=O)(=O)c2ccccc2)cs1 | 0 | 86.4 | 67.6 | 0 | 0
CC(O)CNc1nc2ccccc2n1CC(=O)NCCc1ccc(Cl)cc1 (stereo not given) | 0 | 0 | 50 | 0 | 0
COc1cccc(NC(=O)C23CCC(C)(C(=O)O2)C3(C)C)c1 (stereo not given) | 0 | 0 | 0 | 0 | 0
Cn1nnnc1SCC(=O)Nc1ccc(Oc2ccc(Cl)cc2)cc1 | 0 | 0 | 0 | 0 | 0
Cn1c(=O)c(-c2ccccc2)nc2ccccc21 | 0 | - | - | - | -
Cc1ccc(C)c(NC(=S)NCc2cccn2C)c1 | - | 0 | 0 | 0 | 0
COc1ccc(OC)c(CN2CCN(C(=O)c3cccs3)CC2)c1 | 0 | 70.0 | 90.9 | 0 | 0
C1CCC(OCCN2CCN(CCOC3CCCCC3)CC2)CC1 | 0 | 0 | 0 | 0 | 0
COc1ccc(C=O)cc1COc1ccc(F)cc1F | 0 | 0 | 0 | 0 | 0
Cc1ccc(S(=O)(=O)CNC(=S)c2cccc(C)c2)cc1 | 0 | 0 | 94 | 0 | 0
O=C(CSc1nc(-c2cccs2)cc(C(F)(F)F)n1)NCc1ccccc1 | 0 | 91.1 | 59.9 | 0 | 0
COc1ccc(C/C(N)=N/OC(=O)C(c2ccccc2)c2ccccc2)cc1OC | 0 | 0 | 0 | 0 | 0
CC(C)(Oc1ccc(Cl)cc1)C(=O)N1CCN(c2ccccn2)CC1 | -4.5 | - | - | - | -
SMILES | Cav3 T inh | CYP2C9 inh | CYP2C19 inh | CYP2C19 activ | CYP2C9 activ
Cc1ccc2c(c1)[nH]c1c(=O)n(CCC3=CCCCC3)cnc12 | 0 | 0 | 55 | 0 | 0
Cc1nn2cc(-c3ccccc3)nc2s1 | 0 | 0 | 0 | 0 | 0
O=C(NC1(C(F)(F)F)NC(=O)N(Cc2cccnc2)C1=O)c1cccs1 (stereo not given) | 0 | 0 | 52 | 0 | 0
O=C1C=C(c2ccccc2)OC(=O)C1C(=O)c1ccccc1 (stereo not given) | 0 | - | - | - | -
CC1Cc2nc(SCC(=O)NCc3ccccc3)n(Cc3ccccc3)c(=O)c2S1 (stereo not given) | 0 | 0 | 0 | 0 | 0
O=C(Cn1nc(C(F)F)cc1C(F)F)N/N=C/c1ccc2c(c1)OCO2 | 0 | 0 | 0 | 0 | 0
COc1cccc(-n2ccnc2SCC(=O)Nc2nccs2)c1 | 0 | 0 | 59 | 0 | 0
COc1ccc(CCNC(=S)Nc2cc(C)ccc2C)cc1 | 0 | 53.8 | 67.0 | 0 | 0
COC(=O)c1ccc(NS(=O)(=O)N(C)C)cc1 | 0 | 78.8 | 87.1 | 0 | 0
CCOC(=O)CSc1nnc(Cc2ccccc2)n1-c1ccc(C)cc1 | 0 | - | - | - | -
COC(=O)c1[nH]c2cc(OC)c(OC)cc2c1NC(=O)c1cccc(OC)c1 | 0 | 59 | 0 | 0 | 0
O=C(NC(NC(=S)Nc1cccc(Cl)c1)C(Cl)(Cl)Cl)OCc1ccccc1 (stereo not given) | 0 | 66 | 60 | 0 | 0
O=C1c2cccnc2C(=O)N1Cc1ccc2c(c1)OCO2 | 0 | 0 | 0 | 0 | 0
Oc1ccc(-c2cccc(-c3ccc(O)cc3)n2)cc1 | 0 | 61.3 | 0 | 0 | 0

Bioassay records (PubChem BioAssay)
